{
  "source": "PubChem BioAssay AID1850",
  "about": "(Southern Research Specialized Biocontainment Screening …, 2009)",
  "note": "Values joined by “and” are separate entries in the source; they are usually repeats but may differ in a detail not shown here. Equal values may be shown once. Screen size: about 310,000 compounds; about 1,000 (0.32%) were called active. The rule behind the calls is not given here. Only a sample is shown. Entries with a potency or affinity are not part of this list.",
  "data": [
    {"assay": "Inhibition of PhoP regulon, Salmonella typhi GFP reporter cells, confirmation, 4 h (AID 1850);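 note: 0% = induced wells with vehicle and 100% = uninduced wells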", "details": "Salmonella Typhi PhoP-promoter GFP reporter, fluorescence, at 50 µM, hits give high values", "values": [
      {"molecule": "O=C(CCNC(=O)c1ccc(Br)cc1)NCc1cccnc1", "inhibition": "-2.13% (inactive)"},
      {"molecule": "COc1ccc2[nH]cc(C(=O)CCl)c2c1", "inhibition": "30.9% (inactive)"},
      {"molecule": "COc1ccc2c(C(=O)CN3CCN(CCO)CC3)c[nH]c2c1", "inhibition": "-2.19% (inactive)"},
      {"molecule": "CCc1nc(SCC#N)c(C#N)cc1C", "inhibition": "-1.52% (inactive)"},
      {"molecule": "CC(CCc1ccccc1)NCc1cccc2ccccc12", "note": "(stereo unspecified)", "inhibition": "-6.36% (inactive)"},
      {"molecule": "CCC[C@@H](CN[C@@H](CNC)[C@H](C)CC)NCC1CCC(C(C)(C)C)CC1", "note": "(stereo partly specified)", "inhibition": "11.1% (inactive)"},
      {"molecule": "CNC[C@@H](C)NC[C@@H](Cc1ccccc1)NCCc1ccccc1", "inhibition": "19.6% (inactive)"},
      {"molecule": "CC(Cc1cccc(C(F)(F)F)c1)NCCOC(=O)c1ccccc1", "note": "(stereo unspecified)", "inhibition": "12.2% (inactive) and -11.7% (inactive)"},
      {"molecule": "CCC[C@H](CN[C@@H](CNC)[C@H](C)O)NCCc1ccc(OC)cc1", "inhibition": "-14.6% (inactive)"},
      {"molecule": "COc1ccccc1CCNCc1cccc(C(F)(F)F)c1", "inhibition": "2.37% (inactive)"},
      {"molecule": "Cc1cc(C)n2c(Nc3ccc4c(c3)OCCO4)c(-c3ccccc3)nc2n1", "inhibition": "-10.2% (inactive)"},
      {"molecule": "CCCCN1C(=O)C2NN=C(C(=O)OCC)C2C1=O", "note": "(stereo unspecified)", "inhibition": "8.14% (inactive)"},
      {"molecule": "Cc1ccc(-n2nc3c(c2NC(=O)c2ccc4c(c2)OCO4)CS(=O)(=O)C3)cc1C", "inhibition": "-5.55% (inactive)"},
      {"molecule": "COc1ccccc1N1C(=O)c2ccccc2NC1c1cc(OC)c(OC)c(OC)c1", "note": "(stereo unspecified)", "inhibition": "2.7% (inactive)"},
      {"molecule": "CCc1ccccc1NC(=O)C1CCN(C(=O)c2ccc([N+](=O)[O-])cc2)CC1", "inhibition": "-0.4% (inactive)"},
      {"molecule": "O=C(NCc1ccc(OC(F)(F)F)cc1)C1CC2Cn3c(nc4ccccc43)C2N1Cc1ccccc1", "note": "(stereo unspecified)", "inhibition": "2.43% (inactive)"},
      {"molecule": "N#Cc1c(-c2ccccc2)cc(-c2ccc(O)cc2)nc1N", "inhibition": "-7.46% (inactive)"},
      {"molecule": "O=C(COC(=O)c1ccccc1[N+](=O)[O-])NC(=O)c1ccccc1", "inhibition": "-0.26% (inactive)"},
      {"molecule": "CCNC(=O)Cn1c(=O)c(=O)n(Cc2ccccc2)c2ccc(Cl)cc21", "inhibition": "-13.1% (inactive)"},
      {"molecule": "Cc1ccc(CC2CC(=O)N(c3ccc(C)cc3)C2=O)cc1", "note": "(stereo unspecified)", "inhibition": "7.02% (inactive)"},
      {"molecule": "CCn1c2ccccc2c2cc(NC(=O)CSc3nnc(-c4ccccc4OC)n3N)ccc21", "inhibition": "-0.4% (inactive)"},
      {"molecule": "N=c1c2c(-c3ccccc3)c(-c3ccccc3)n(Cc3ccccc3)c2ncn1CCCn1ccnc1", "inhibition": "-3.96% (inactive)"},
      {"molecule": "N=c1c2c(-c3ccccc3)c(-c3ccccc3)n(Cc3ccco3)c2ncn1CCCO", "inhibition": "12.1% (inactive)"},
      {"molecule": "CCOC(=O)C1=C(CS(=O)(=O)c2ccccc2)NC(=O)NC1c1ccc(OC)c(OC)c1", "note": "(stereo unspecified)", "inhibition": "-2.15% (inactive)"},
      {"molecule": "Cn1c2c(c(=O)n(C)c1=O)CN(Cc1ccc(F)cc1)CN2", "inhibition": "7.57% (inactive)"},
      {"molecule": "c1ccc2[nH]c(-c3ccncc3)nc2c1", "inhibition": "5.01% (inactive)"},
      {"molecule": "Fc1ccc(-c2nc3ccccc3[nH]2)cc1", "inhibition": "-1.08% (inactive)"},
      {"molecule": "C[N+](C)(C)CCCCCC[N+](C)(C)C", "inhibition": "-25.1% (inactive)"},
      {"molecule": "CCCCCC[N+](C)(C)CCSSCC[N+](C)(C)CCCCCC", "inhibition": "5.58% (inactive)"},
      {"molecule": "C[N+](C)(C)CCCCCCCCCC[N+](C)(C)C", "inhibition": "8.92% (inactive)"},
      {"molecule": "C#CC[N+](C)(C)CCCCCCCCCC", "inhibition": "2.68% (inactive)"},
      {"molecule": "CC1CC(=O)Nc2ccccc2N1C(=O)Nc1ccc(F)cc1", "note": "(stereo unspecified)", "inhibition": "-0.31% (inactive)"},
      {"molecule": "Cc1ccc(-c2ccc(C(=O)O)o2)cc1Cl", "inhibition": "6.76% (inactive)"},
      {"molecule": "CCOC(=O)C(=CNc1cc(C)ccc1C)C(=O)OCC", "inhibition": "-9.72% (inactive)"},
      {"molecule": "CCOC(=O)Cc1csc(NC(=O)c2cnc3scc(C)n3c2=O)n1", "inhibition": "-13.9% (inactive)"},
      {"molecule": "O=C(O)c1cc(S(=O)(=O)N2CCN(C(c3ccccc3)c3ccccc3)CC2)ccc1Cl", "inhibition": "-2.19% (inactive)"},
      {"molecule": "CN1CCN(C(c2ccccc2)c2ccc(Cl)cc2)CC1", "note": "(stereo unspecified)", "inhibition": "-4.81% (inactive)"},
      {"molecule": "CN1CCN(CCOc2cccc(Cl)c2)CC1", "inhibition": "4.36% (inactive)"},
      {"molecule": "CN1CCN(C(c2ccccc2)c2ccccc2)CC1", "inhibition": "-1.19% (inactive)"},
      {"molecule": "Cc1cc(C)cc(C(=O)NCC(=O)OC(C)C(=O)N(C)c2ccccc2)c1", "note": "(stereo unspecified)", "inhibition": "-2.85% (inactive)"},
      {"molecule": "Cc1nc2sc3c(c2c(=O)[nH]1)CCCCC3", "inhibition": "-10.5% (inactive)"},
      {"molecule": "Cc1ccccc1-n1ccnc1SCC(=O)NCc1ccco1", "inhibition": "1.18% (inactive)"},
      {"molecule": "O=C(c1ccc(Cl)c(NC2=NC3CS(=O)(=O)CC3S2)c1)N1CCN(c2ccccc2)CC1", "note": "(stereo unspecified)", "inhibition": "-0.27% (inactive)"},
      {"molecule": "Cc1ccc(OCCn2cc(C#N)c3ccccc32)cc1", "inhibition": "-3.38% (inactive)"},
      {"molecule": "COc1ccc(F)cc1S(=O)(=O)NC1CC(C)(C)NC(C)(C)C1", "inhibition": "-0.42% (inactive)"},
      {"molecule": "CCOc1cccc2sc(=NC(=O)CCS(=O)(=O)c3ccc(F)cc3)n(C)c12", "inhibition": "-5.1% (inactive)"},
      {"molecule": "O=C(C1CCCN(S(=O)(=O)c2cccc3nonc23)C1)N1CCN(c2cccc(Cl)c2)CC1", "note": "(stereo unspecified)", "inhibition": "2.17% (inactive)"},
      {"molecule": "CCCNC(=O)C1CC(=O)N(c2ccc(OCC)cc2)C1", "note": "(stereo unspecified)", "inhibition": "-4.98% (inactive)"},
      {"molecule": "Cc1cccc(Nc2nc(NCc3ccco3)nc(N)c2[N+](=O)[O-])c1", "inhibition": "-3.95% (inactive)"},
      {"molecule": "Cc1ccccc1Nc1nc(NCc2ccco2)c2ccccc2n1", "inhibition": "-14.1% (inactive)"},
      {"molecule": "COc1cccc(-c2nc(NCc3ccco3)c3ccccc3n2)c1O", "inhibition": "-5.74% (inactive)"},
      {"molecule": "COc1ccc(OC)c(Nc2nc(NCc3ccco3)c3ccccc3n2)c1", "inhibition": "-4.32% (inactive)"},
      {"molecule": "CSc1nc(NCc2ccco2)c2ccccc2n1", "inhibition": "3.85% (inactive)"},
      {"molecule": "Oc1ccccc1Nc1nc(NCc2ccccc2)c2ccccc2n1", "inhibition": "2.95% (inactive)"},
      {"molecule": "Cc1cccc(Nc2nc(N)c([N+](=O)[O-])c(NCc3ccco3)n2)c1", "inhibition": "-6.31% (inactive)"},
      {"molecule": "Fc1ccccc1-c1nc(NCc2ccco2)c2ccccc2n1", "inhibition": "-5.43% (inactive)"},
      {"molecule": "COc1ccccc1-c1c(C)nn2c(N3CCC4(CC3)OCCO4)cc(C)nc12", "inhibition": "-2.41% (inactive)"},
      {"molecule": "O=C(COC(=O)C1CC(=O)N(c2nc(-c3ccccc3)cs2)C1)c1ccccc1", "note": "(stereo unspecified)", "inhibition": "-9.24% (inactive)"},
      {"molecule": "CC(=O)NC(Cc1ccc(N(CCCl)CCCl)cc1)C(=O)NCC(=O)NCC(=O)O", "note": "(stereo unspecified)", "inhibition": "6.1% (inactive)"},
      {"molecule": "Cc1nn(CCCC(=O)NCCCN2CCN(C)CC2)c(=O)c2c1sc1ccccc12", "inhibition": "11.5% (inactive)"},
      {"molecule": "Cc1ccc(S(=O)(=O)NCCC(=O)OCc2ccc([N+](=O)[O-])cc2)cc1C", "inhibition": "-4.36% (inactive)"}
    ]}
  ]
}
